Source: PubChem BioAssay (several laboratories)
ERa SRC1 inh: blocks coactivator binding to human estrogen receptor alpha; inhibition, % at 25.6 µM; 1.7% of 86,000 active; TR-FRET ER-alpha LBD / SRC-1 peptide, estradiol-bound; P03372; in the data active = inhibition above about 50%;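 note: 0% = receptor plus peptide control and 100% = peptide only without receptor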
ERa coact pot: enhances coactivator binding to human estrogen receptor alpha. P03372. TR-FRET ERalpha-LBD/SRC-Cy5 coactivator binding, 2 h; 100 = basal binding, no effect. coactivator binding (% of control), % at 25.6 µM. 1.3% of 86,000 active. AID 639; in the data active = activity above about 200%;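 note: binding measured in presence of low estradiol as agonist stimulus; 0% = peptide alone without receptor and 100% = receptor with peptide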
Mac1 fbg enh: enhancers of human CD11b/CD18 binding to fibrinogen; K562 CD11b/CD18 adhesion to fibrinogen, ATPlite luminescence; P05107+P11215; activation, % at 10 µM; 0.07% of 93,000 active; AID 1499;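 active = 10 µM primary screen giving 50% or more activity, confirmed by 40% or more on retest at that dose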
Target sequence (P05107 whole entry, looked up, other chains not shown): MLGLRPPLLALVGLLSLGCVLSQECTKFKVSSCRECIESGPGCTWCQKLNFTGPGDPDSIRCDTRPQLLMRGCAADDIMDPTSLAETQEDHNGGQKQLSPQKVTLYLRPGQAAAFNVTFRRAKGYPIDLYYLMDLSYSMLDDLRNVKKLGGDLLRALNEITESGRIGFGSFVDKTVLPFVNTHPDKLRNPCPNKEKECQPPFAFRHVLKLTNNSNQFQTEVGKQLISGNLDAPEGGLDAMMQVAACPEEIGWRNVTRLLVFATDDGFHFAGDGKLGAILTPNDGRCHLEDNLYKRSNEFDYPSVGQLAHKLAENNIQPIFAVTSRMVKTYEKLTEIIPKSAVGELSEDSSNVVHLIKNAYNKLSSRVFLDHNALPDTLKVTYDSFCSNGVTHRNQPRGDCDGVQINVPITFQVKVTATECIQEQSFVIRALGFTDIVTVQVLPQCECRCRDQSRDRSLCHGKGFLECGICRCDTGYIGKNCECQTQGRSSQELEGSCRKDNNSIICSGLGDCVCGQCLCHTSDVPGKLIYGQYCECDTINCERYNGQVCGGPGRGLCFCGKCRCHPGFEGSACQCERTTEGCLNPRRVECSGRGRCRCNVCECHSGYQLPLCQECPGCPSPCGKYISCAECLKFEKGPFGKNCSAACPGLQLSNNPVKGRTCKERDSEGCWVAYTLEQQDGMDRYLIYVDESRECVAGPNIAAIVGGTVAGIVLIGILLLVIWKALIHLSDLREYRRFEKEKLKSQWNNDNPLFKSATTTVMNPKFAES
Mac1 fbg inh: blocks human CD11b/CD18 adhesion to fibrinogen. P05107+P11215. K562 CD11b/CD18 adhesion to fibrinogen, ATPlite luminescence; Mn2+ added to activate the integrin. inhibition, % at 10 µM. 0.54% of 93,000 active. AID 1497;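 active = primary inhibition of 50% or more at 10 µM, then 40% or more on retest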
ERb coact inh: ER-beta (human) coactivator binding inhibition | Q92731 | TR-FRET ER-beta LBD / SRC1-Cy5 peptide binding; receptor agonist-loaded with 1 µM estradiol | inhibition, % at 25.6 µM | 1.3% of 86,000 active | AID 633;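 active = compounds whose percent inhibition of the receptor-coactivator binding signal exceeds about 50% in the single-dose screen, limit read from the data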;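 note: 0% = receptor plus peptide wells without compound and 100% = peptide-only wells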
Numbers without * were called inactive; · = no result shown; [ ] = dose if it differs, or a comment. Hits are enriched below; roughly 3.1% of the tested compounds scored in any of these assays.

SMILES | ERa SRC1 inh | ERa coact pot | Mac1 fbg enh | Mac1 fbg inh | ERb coact inh
Oc1ccccc1-c1nc(N2CCCC2)c2ccccc2n1 | 56*[fluorescence artefact?] | 217*[fluorescence artefact?] | -2 | 2 | 56*[fluorescence artefact?]
CCCC(=O)N=C1SC2CS(=O)(=O)CC2N1c1ccc(-c2nc3ccc(C)cc3s2)cc1 (centres undefined) | · | · | 5 | 14 | ·
CCN1CCN(C(=O)c2ccc(NS(=O)(=O)c3ccccc3)cc2)CC1 | -3 | 109 | 1 | -10 | 4
C=CCn1c(COc2ccccc2F)nnc1SCCN1C(=O)c2ccccc2C1=O | · | · | 6 | 4 | ·
CCCN(CC(=O)Nc1ccccc1C)C(=O)/C=C/c1cccs1 | · | · | 1 | 17 | ·
CCCCOc1ccc(C(CC(=O)NC)C(=O)O)cc1 (centres undefined) | -5 | 101 | -2 | -2 | 3
C=CCn1c(SCC(=O)c2cccs2)nc2sc(C)c(C)c2c1=O | 62*[fluorescence artefact?] | 163 | · | · | 24
Cc1ccc(-c2noc(CCC(=O)NCC3CCCO3)n2)cc1 (centres undefined) | -3 | 93 | -2 | 6 | -20
COc1cc(OC)nc(NC(=O)C(C)C)n1 | 62* | 111 | -4 | 2 | -6
Cc1cccc2cc(C(c3nnnn3C(C)(C)C)N(Cc3ccco3)CC3CCCO3)c(=O)[nH]c12 (centres undefined) | 57* | 54 | -3 | -3 | 66*[fluorescence artefact?]
COc1ccccc1NS(=O)(=O)c1ccc2c(c1)n(C)c(=O)n2C | · | · | -3 | 10 | ·
COc1ccc(OCc2cccc(C(=O)O)c2)cc1 | · | · | -4 | -24 | ·
N#CC1=C(N)NC(SCC(=O)c2ccc(Cl)cc2)=C(C#N)C12CCCC2 | 2 | 71 | -8 | 64* | -10
O=C1C(Cl)=C(Nc2ccccc2O)C(=O)N1c1ccccc1 | 54*[fluorescence artefact?] | 60 | -5 | -2 | 23
CCOC(=O)C1=C(Cc2ccc(OC)cc2)C(=O)c2ccccc2C1=O | -2 | 102 | -8 | 98 | 18
Cc1sc2ncnc(SCC(=O)NC(=O)NCc3ccco3)c2c1C | 73* | 85 | 2 | -17 | 81*[fluorescence artefact?]
CCOc1ccc2nc(NS(=O)(=O)Cc3ccccc3)sc2c1 | 1 | 90 | 0 | 1 | 10
O=C(CSc1nnc(-c2ccc(OC(F)F)cc2)o1)NCc1cccs1 | 3 | 104 | -4 | -3 | -7
N#Cc1c(N)oc(-c2ccccc2)c1-c1ccccc1 | -1 | 93 | -2 | -2 | 3
CCC(=O)Nc1nnc(SCC(=O)N2c3ccccc3CC2C)s1 (centres undefined) | -5 | 122 | · | · | -5
Cc1cn(C(=O)C(C)N2C(=O)c3ccccc3C2=O)c(C)n1 (centres undefined) | 39 | 102 | 4 | -45 | 10
O=C(Cn1nnc(-c2ccccc2NC(=O)c2cccs2)n1)Nc1ccccc1 | 65*[fluorescence artefact?] | 200*[fluorescence artefact?] | -3 | -3 | 57*[fluorescence artefact?]
Cc1cc(Br)ccc1NC(=S)Nc1cccc([N+](=O)[O-])c1 | · | · | -10 | 99* | ·
CCC(=O)Nc1ccc(S(=O)(=O)Nc2cccnc2)cc1 | -4 | 107 | -6 | -4 | 77*[fluorescence artefact?]
CC(NC(=O)CSC1=NCCS1)c1ccccc1 (centres undefined) | · | · | -2 | -18 | ·
SMILES | ERa SRC1 inh | ERa coact pot | Mac1 fbg enh | Mac1 fbg inh | ERb coact inh
Cc1nn(-c2ccccn2)c2c1C(c1ccccn1)C1=C(CCCC1=O)N2 (centres undefined) | · | · | 0 | 15 | ·
Cc1cc(-c2nc3c4c5c(sc4[nH]c(=O)n3n2)CCC5)c(C)o1 | 97*[fluorescence artefact?] | 5 | 78 | 7 | 96*[fluorescence artefact?]
CCCCSc1nc2c(cnn2-c2ccc(Cl)cc2)c(=O)[nH]1 | 0 | 147 | -3 | -3 | -5
CCOc1ccc(OCC)c(NC(=O)c2[nH]c(C)c(C(C)=O)c2C)c1 | 54*[fluorescence artefact?] | 249*[fluorescence artefact?] | 1 | 16 | 38
CCOC(=O)CCC(=O)Nc1ccccc1C(N)=O | 53* | 129 | 0 | 2 | -3
O=C1c2ccccc2-c2onc3c(Oc4ccccc4)cc(O)c1c23 | 74*[fluorescence artefact?] | 16 | 37 | 10 | 71*[fluorescence artefact?]
Cc1cccc(C)c1NC(=O)CCCSc1nnc(-c2ccco2)o1 | 8 | 109 | · | · | 1
COC(=O)c1cccc(COC(=O)CNC(=O)c2ccco2)c1 | · | · | -6 | 3 | ·
Cc1ccc2nc(-c3cccc(-c4nc5ccc(C)cc5o4)n3)oc2c1 | 7 | 248*[fluorescence artefact?] | · | · | 12
CCSc1nc2c(cnn2-c2ccc(C)cc2)c(=O)[nH]1 | -19 | 628* | 15 | -5 | 23
OC(CN1CCN(c2ccccc2)CC1)Cn1c2ccccc2c2ccccc21 (centres undefined) | -1 | 270*[fluorescence artefact?] | -3 | 0 | 0
